# Bim-Mcl-1 – inhibitors of Bim-Mcl-1 interaction, human; inhibition, % at 10 µM; hit rate 0.1% among 190,000; Bead-based flow cytometry, Bim peptide-Mcl-1 binding; in the data active means inhibition above about 40%;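 further: 0% = no compound tracer wells and 100% = peptide blocker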
# GLD-1 RNA inh – GLD-1-TGE RNA interaction inhibition (C. elegans); purified GLD-1 + fluorescein TGE RNA, fluorescence polarization; hit rate 0.44% among 320,000; inhibition, % at 5.96 µM;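 active means percent inhibition above a per-plate cutoff, the plate mean of test compounds plus 3 SD, cut at about 30% in these data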;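 further: 0% = DMSO wells with GLD-1 and probe and 100% = wells lacking GLD-1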
# MCL1 BIM primary – inhibitors of human MCL1 binding to BIM-BH3 peptide; hit rate 0.68% among 320,000; inhibition, % at 10.9 µM; AID 2057; GST-MCL1 / FITC-Bim-BH3 fluorescence polarization; Q07820;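 active means inhibition above the mean inhibition of all tested compounds plus 3 SD, set per campaign, cut at about 40% in these data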;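 further: 0% = DMSO wells and 100% = unlabeled Bim-BH3 peptide control; higher means more loss of mP so more displacement of Bim peptide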
# Mcl1-Noxa inh – disrupts binding of human Mcl-1 to Noxa peptide; Q07820; AID 1022; TR-FRET Mcl-1/Noxa peptide binding, 2 h; hit rate 1.5% among 220,000; inhibition, % at 21.7 µM;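 active means compounds that cut the protein-peptide binding signal by more than 50% relative to plate controls in a single-dose test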;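 further: His-tagged Mcl-1 with rhodamine Noxa BH3 peptide and terbium anti-His antibody; 0% = Mcl-1 plus Noxa peptide wells and 100% = peptide-only wells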
# Mcl1 Bid PPI – Mcl-1/Bid interaction inhibition. Q07820. TR-FRET Mcl-1/Bid-Dy647 peptide binding, 1536-well. inhibition, % at 21.7 µM. hit rate 0.97% among 220,000. AID 1021;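 active means compounds that cut the binding signal by more than half at the single screening dose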;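 further: His-tagged Mcl-1 with europium anti-His antibody binding Bid BH3 peptide; 0% = Mcl-1 plus peptide wells and 100% = peptide-only wells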
# Bcl-xL primary – blocks human Bcl-xL binding to Bim BH3 peptide; inhibition, % at 10.9 µM; hit rate 0.7% among 320,000; Q07817; GST-Bcl-xL / FITC-Bim BH3 peptide fluorescence polarization; AID 2129;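 active means inhibition above the mean of all tested compounds plus 3 SD, cutoff set per campaign, cut at about 30% in these data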;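 further: 0% = DMSO wells and 100% = unlabeled Bim-BH3 peptide competitor; inhibitors lower millipolarization by displacing the labeled peptide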
# Target sequence (Q07817 whole entry, looked up): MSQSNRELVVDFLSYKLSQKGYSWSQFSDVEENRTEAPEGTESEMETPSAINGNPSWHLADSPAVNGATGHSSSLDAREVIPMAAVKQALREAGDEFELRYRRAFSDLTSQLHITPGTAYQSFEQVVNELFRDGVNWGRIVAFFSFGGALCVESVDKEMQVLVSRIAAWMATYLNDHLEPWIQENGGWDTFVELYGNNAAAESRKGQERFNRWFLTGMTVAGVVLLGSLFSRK
# * hit, by the source's call; . = no result shown. Only some compounds are listed: those with a hit (about 2.3% of all), similar ones and a draw of the others.
SMILES,Bim-Mcl-1,GLD-1 RNA inh,MCL1 BIM primary,Mcl1-Noxa inh,Mcl1 Bid PPI,Bcl-xL primary
CN(c1ccccc1)c1ccc(/C=C(\CCC(=O)O)c2nc3ccccc3s2)cc1[N+](=O)[O-],-1.0,-1.6,22.3,100.0*,-40.9,21.4
O=c1cc(CN2CCOCC2)c2ccc(O)c(O)c2o1,.,-2.6,6.1,.,.,4.9
Cc1cc(C(=O)N/N=C/c2cc(N=Nc3ccccc3)ccc2O)n[nH]1,0.0,2.7,27.3,94.7*,24.6,-1.6
CN1CCc2c(sc3c2C(=O)NC(c2ccco2)N3)C1 (stereo unspecified),-1.0,9.3,39.8,24.1,-24.3,37.6*
O=C(CN1C(=O)NC2(CCCCC2)C1=O)Nc1ccc(F)cc1,2.0,-1.5,-1.1,12.7,-7.1,-6.3
O=C1C=Cc2ccccc2/C1=C/c1[nH]c(=O)[nH]c1O,.,-9.0,-5.6,60.3*,-30.4,0.4
Cc1ccnc(N/C=C(\C#N)c2nc(-c3cccc(Br)c3)cs2)c1,0.0,-58.4,-19.2,60.6*,73.2*,11.6
Cc1c2cnn(CC(=O)Nc3c(F)c(F)cc(F)c3F)c(=O)c2c(C)n1Cc1ccc(F)cc1,-2.0,-1.8,6.7,62.1*,-16.0,6.0
COC(=O)N/N=C/c1cc(N=Nc2ccccc2Cl)ccc1O,.,0.6,1.6,88.0*,6.7,-2.2
CCOCCCNC(=O)C(c1ccc(C)cc1)N(Cc1ccc2c(c1)OCO2)C(=O)c1ccccn1 (stereo unspecified),0.0,2.3,2.9,11.2,-27.2,1.1
O=C(Cn1cc2c(n1)CCCC2)NCCc1ccccc1,-3.0,2.9,9.3,9.7,-5.6,1.0
COc1cc(C=O)ccc1OCC(=O)NC(C)(C)C,-1.0,5.2,6.5,11.5,-15.2,1.3
Cc1cc(C(=O)Cn2cc(C(F)(F)F)ccc2=O)c(C)n1CC1CCCO1 (stereo unspecified),.,-6.3,2.9,.,.,3.8
Oc1ccccc1Nc1nc(NCC2CCCO2)c2ccccc2n1 (stereo unspecified),3.0,12.1,6.2,34.9,-53.5,5.1
Oc1ccc(/C=N/Nc2nn3cnnc3c3ccccc23)cc1,.,4.1,5.7,51.3*,-37.9,5.1
COc1cccc(-c2cc3onc(-c4ccccc4)c3c(=O)n2C)c1,.,3.0,4.1,.,.,1.3
c1cc(C(c2nnnn2C2CCCCC2)N2CCN3CCCC3C2)ccn1 (stereo unspecified),12.0,27.7,38.7,-2.7,-24.7,37.4*
CCO[C@H]1OC(C(N)=O)=C[C@@H](c2ccccc2)[C@@H]1CCCO,-1.0,5.8,2.0,-14.6,51.2*,6.0
O=C(Cn1nc(-c2ccccc2F)ccc1=O)NCc1ccc2c(c1)OCO2,2.0,0.9,1.4,-1.9,1.2,0.2
Cc1c(Cl)cccc1NC(=O)CSc1nnc(C)n1CC1CCCO1 (stereo unspecified),.,5.1,-1.6,.,.,3.1
CC1CCCCC1NC(=S)Nc1ccc(SC(F)F)cc1 (stereo unspecified),-3.0,3.1,6.4,6.3,10.7,3.6
CN1N=C(C(=O)N2CCCC(C(=O)c3cccc(C(F)(F)F)c3)C2)CCC1=O (stereo unspecified),48.0*,-1.6,0.1,15.8,-18.9,-0.6
C=CCNC(=O)c1ccc(C)cc1Cl,-3.0,1.0,-7.8,-4.8,-24.2,2.2
Cc1ccc(-n2[nH]c(C)c(C=Nc3ccc4[nH]c(=O)[nH]c4c3)c2=O)cc1,2.0,7.9,28.0,62.2*,9.7,16.6
O=C(c1cc2nc(-c3ccc(F)cc3)cc(C(F)(F)F)n2n1)N1CCOCC1,0.0,3.2,9.9,-2.0,2.7,7.7
SMILES,Bim-Mcl-1,GLD-1 RNA inh,MCL1 BIM primary,Mcl1-Noxa inh,Mcl1 Bid PPI,Bcl-xL primary
Cc1cc(C)c(S(=O)(=O)NC2CCN(Cc3ccccc3)CC2)c(C)c1,.,8.9,9.8,-20.5,-29.5,3.0
CC1(C)O[C@@H]1COc1c2ccoc2cc2oc(=O)ccc12,-4.0,1.6,0.9,-4.9,-2.4,2.9
CCCn1c(NCc2ccccc2NS(=O)(=O)c2ccc(C)cc2)nc2ccccc21,-2.0,4.7,2.1,23.1,-21.9,5.1
COc1ccccc1OCCOc1ccc(/C=C2/C(=N)N3OC(C)=CC3=NC2=O)cc1OC,0.0,2.1,-7.4,-21.8,84.0*,1.2
COc1ccc(Cc2nc3ccccc3[nH]2)cc1OC,0.0,6.2,3.4,-4.4,-34.7,4.0
CN(C)c1ccc(C(CNS(=O)(=O)c2cccc([N+](=O)[O-])c2)N2CCOCC2)cc1 (stereo unspecified),.,-0.8,1.3,.,.,4.7
O=C(O)c1ccc(Nc2nc(-c3cc4ccccc4oc3=O)cs2)cc1O,0.0,.,.,97.2*,-87.3,.
Cc1c(Br)cc(C(=O)O)c(C)c1C,0.0,6.6,7.6,19.7,12.3,3.2

# Source: PubChem BioAssay
